Assay [1] is described as follows: qHTS assay to identify small molecule agonists of the constitutive androstane receptor (CAR) signaling pathway - cell viability counter screen (AID 1224836). Also: nearly all actives have a fitted effect of over 45% in size. Also: potency is read from the fitted curve at half-maximal effect. The essentials:
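23 h treatment, 37 C, 5% CO2. Cell line: HepG2 stably expressing hCAR with a CYP2B6-2.2kb construct. Co-treatment: PK11195, 0.75 uM final. Read-out: CellTiter-Fluor fluorescence intensity.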

Assay [2] can be described thus: qHTS assay to identify small molecule antagonists of the constitutive androstane receptor (CAR) signaling pathway - cell viability counter screen (AID 1224837). Also: nearly all actives have a fitted effect of over 45% in size. Also: potency is read from the fitted curve at half-maximal effect. The procedure, abridged: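 Multiplexed cytotoxicity read-out for the CAR antagonist screen: double-stable HepG2-CYP2B6-hCAR cells co-treated with 50 nM CITCO (final) and compound over 15 concentrations, incubated 23 hr, then assessed by CellTiter-Fluor fluorescence.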
(In general: qHTS replaces the single test concentration by a dilution series.)

The target of assay [3] is Nuclear receptor subfamily 1 group I member 3 (Homo sapiens) (UniProt Q14994). Put plainly: qHTS assay to identify small molecule antagonists of the constitutive androstane receptor (CAR) signaling pathway (AID 1224838). Also: nearly all actives have a fitted effect of over 40% in size. Also: potency is read from the fitted curve at half-maximal effect. The essentials: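 Compounds were titrated across 15 concentrations onto HepG2 cells double-stably expressing hCAR and a CYP2B6-2.2kb reporter, together with 50 nM CITCO (final). After 24 h at 37 C, luciferase activity was measured by luminescence.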

Assay [4] has the same target. Put plainly: qHTS assay to identify small molecule agonists of the constitutive androstane receptor (CAR) signaling pathway (AID 1224839). Also: nearly all actives have a fitted effect of over 15% in size. The essentials: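 Compounds tested at 15 concentrations on HepG2 cells stably harbouring hCAR and CYP2B6-2.2kb reporter constructs, co-treated with PK11195 (0.75 uM final), 24 h at 37 C; luminescent reporter signal quantified.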

Assay [5] can be described thus: qHTS assay to identify small molecule antagonists of the estrogen related receptor signaling pathway with the pleiotropic PPARgamma coactivator (PGC) from Tox21 10K library - cell viability counter screen (AID 1224840; active = well fitted cell-killing curve with a large enough effect in the repeat runs, not every such curve was filed as active; also: nearly all actives have a fitted effect of over 40% in size; also: potency is read from the fitted curve at half-maximal effect). The procedure, abridged: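 Step one, plate 2,000 PGC/ERR cells per well; step two, incubate 6 h at 37 C/5% CO2; step three, pin-transfer compounds; step four, incubate 17.5 h; step five, add CellTiter-Fluor and read fluorescence after 30 min.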

Assay [6] can be described thus: qHTS assay to identify small molecule antagonists of the estrogen related receptor signaling pathway with the pleiotropic PPARgamma coactivator (PGC) from Tox21 10K library (AID 1224841; call rule not given here; also: actives are mostly falling curves and most rising ones were filed inactive; nearly all actives have a fitted effect of over 50% in size; also: potency is read from the fitted curve at half-maximal effect). The essentials: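 Antagonism in this quantitative HTS is taken from loss of luciferase signal in PGC/ERR cells. Cells (2,000/well) are treated with compounds in DMSO after a 6 h settling period and read by One-Glo luminescence after 18 h.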

Assay [7] in a line: qHTS assay to identify small molecule agonists of the estrogen related receptor signaling pathway with the pleiotropic PPARgamma coactivator (PGC) from Tox21 10K library (AID 1224842). Also: nearly all actives have a fitted effect of over 15% in size. The procedure, abridged:
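PGC/ERR reporter cells (NTP line) were seeded 2,000 per well, rested 6 h at 37 C/5% CO2, then pin-dosed with compounds in DMSO for 18 h at 37 C; luciferase read by One-Glo luminescence after 30 min at room temperature.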

For assay [8], the target named is Thyrotropin receptor (Homo sapiens) (UniProt P16473). Put plainly: qHTS assay to identify small molecule agonists of the thyroid stimulating hormone receptor (TSHR) signaling pathway (AID 1224843; calls by dose curve; also: nearly all actives have a fitted effect of over 45% in size). The essentials: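 TSHR-expressing HEK293 cells (800 per well) were exposed to compounds for 30 min at room temperature. cAMP was then detected by HTRF competition with cAMP-d2 and anti-cAMP cryptate, read after 1 h at room temperature. Fifteen concentrations, triplicate.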

Assay [9] in a line: qHTS assay to identify small molecule agonists of the hypoxia (HIF-1) signaling pathway - cell viability counter screen (AID 1224844; calls by dose curve; also: nearly all actives have a fitted effect of over 50% in size; also: potency is read from the fitted curve at half-maximal effect). The procedure, abridged:
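Tox21 10K compounds were added to HRE-bla ME-180 cells (0.5% dialyzed FBS) and incubated 17 hrs at 37C; ATP-based CellTiter-Glo luminescence then reported cell viability in the same wells.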

Assay [10] is described as follows: qHTS assay to identify small molecule agonists of H2AX (AID 1224845; active = well fitted activation curve with a large enough effect in the signal ratio in the repeat runs, not every such curve was filed as active; the % refers to the signal ratio). The essentials:
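Wild-type CHO-K1 cells plated overnight, then exposed 3 hr at 37C to compounds at 15 concentrations (0.76% DMSO). Lysed, then HTRF anti-pH2AX(S139)-cryptate/anti-H2AX-d2 detection after 24 hr at room temperature; emissions 665 and 620 nm.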

Assay [11] in a line: qHTS assay to identify small molecule agonists of the hypoxia (HIF-1) signaling pathway (AID 1224846; active = well fitted activation curve with a large enough effect in the signal ratio in the repeat runs, not every such curve was filed as active; the % refers to the signal ratio). The essentials:
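Steps: seed ME-180 HRE-bla cells (2,000/well, 0.5% dialyzed FBS); incubate 5 hrs at 37C; pin-transfer compounds or DMSO; incubate 17 hrs; add LiveBLAzer B/G substrate CCF4-AM; measure reporter activation by FRET.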

A short description of assay [12]: qHTS assay to identify small molecule agonists of H2AX - cell viability counter screen (AID 1224847; calls by dose curve; also: nearly all actives have a fitted effect of over 30% in size; also: potency is read from the fitted curve at half-maximal effect). The essentials: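 Compounds tested at 15 concentrations were incubated 3 hr at 37C with wild-type CHO-K1 cells; cellular ATP-based luminescence (CellTiter-Glo) indicated viability.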
A short description of assay [13]: qHTS assay to identify small molecule antagonists of the estrogen related receptor (ERR) signaling pathway from Tox21 library (AID 1224848). Also: nearly all actives have a fitted effect of over 50% in size. Also: potency is read from the fitted curve at half-maximal effect. The essentials:
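Cells: ERR line, 2,000/well; 6 h preincubation 37 C/5% CO2. Cpd in DMSO via pin tool; 18 h, 37 C. ONE-Glo, 30 min RT, luminescence.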

The nature of assay [14]: qHTS assay to identify small molecule agonists of the estrogen related receptor (ERR) signaling pathway from Tox21 library (AID 1224849; calls by dose curve; also: nearly all actives have a fitted effect of over 15% in size). Conditions: ERR reporter cell line, ONE-Glo luciferase, 18 h; at 92.4 µM (top of the series) unless noted. The essentials:
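Agonist signal is luciferase luminescence from an ERR reporter cell line treated 18 h at 37 C with DMSO-dissolved compounds, read 30 min after ONE-Glo addition at room temperature.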

The nature of assay [15]: qHTS RealTime-Glo MT Cell Viability Assay in HepG2 cells - 24 hour (AID 1224867). Also: nearly all actives have a fitted effect of over 50% in size. Also: potency is read from the fitted curve at half-maximal effect. The essentials:
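HepG2 suspension premixed with RealTime-Glo reagents is plated at 600 cells per well and left 5 h at 37 C/5% CO2. Compounds in DMSO then go in, and bioluminescence reflecting viable cell number is recorded over 40 h.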

A short description of assay [16]: qHTS RealTime-Glo MT Cell Viability Assay in HEK293 cells - 32 hour (AID 1224868). Also: nearly all actives have a fitted effect of over 50% in size. Also: potency is read from the fitted curve at half-maximal effect. The essentials: (§1)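 Reads taken at 0, 8, 16, 24, 32 and 40 h from the same wells. HEK293 cells (600/well) carried RealTime-Glo reagents from seeding, with compound added after a 5 h settle at 37 C.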
The nature of assay [17]: A CellTox Green Cytotoxicity Assay to monitor cytotoxicity in HEK293 cells - 0 hour (AID 1224869). Also: nearly all actives have a fitted effect of over 50% in size. The procedure, abridged:
(§2)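 Cytotoxicity was tracked continuously in HEK293 cells by a DNA-binding dye excluded from viable cells. Compounds were transferred in DMSO 5 h after seeding; fluorescence was recorded at intervals up to 40 h.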

Assay [18] in a line: A CellTox Green Cytotoxicity Assay to monitor cytotoxicity in HEK293 cells - 40 hour (AID 1224871). Also: nearly all actives have a fitted effect of over 45% in size. Also: potency is read from the fitted curve at half-maximal effect. The essentials:
as §2

Assay [19] in a line: qHTS RealTime-Glo MT Cell Viability Assay in HEK293 cells - 16 hour (AID 1224872). Also: nearly all actives have a fitted effect of over 50% in size. Also: potency is read from the fitted curve at half-maximal effect. The procedure, abridged:
as §1

The nature of assay [20]: qHTS RealTime-Glo MT Cell Viability Assay in HepG2 cells - 40 hour (AID 1224870). Also: nearly all actives have a fitted effect of over 50% in size. Also: potency is read from the fitted curve at half-maximal effect. The essentials:
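HepG2 cells mixed with RealTime-Glo MT reagents (NanoLuc plus cell-permeant prosubstrate) were seeded at 600 cells/well, incubated 5 h at 37 C/5% CO2, then pinned with compounds in DMSO; nonlytic luminescence tracked viability during 40 h treatment.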

Unmarked numbers belong to inactive results. Results filed as inconclusive are left out. Active and inactive are the calls of the source. Unless noted, calls follow the shape of the dose curve; as a rule, active = well fitted curve in the direction sought with a large enough effect in the repeat runs; inconclusive = weak or mixed curves; inactive = no such curve, though single readings can be large; an effect the other way counts as inactive or inconclusive.
% is scaled to controls: 0 for no effect and ±100 for the full control effect.

Sequence of Thyrotropin receptor (Homo sapiens) (P16473 whole entry, looked up): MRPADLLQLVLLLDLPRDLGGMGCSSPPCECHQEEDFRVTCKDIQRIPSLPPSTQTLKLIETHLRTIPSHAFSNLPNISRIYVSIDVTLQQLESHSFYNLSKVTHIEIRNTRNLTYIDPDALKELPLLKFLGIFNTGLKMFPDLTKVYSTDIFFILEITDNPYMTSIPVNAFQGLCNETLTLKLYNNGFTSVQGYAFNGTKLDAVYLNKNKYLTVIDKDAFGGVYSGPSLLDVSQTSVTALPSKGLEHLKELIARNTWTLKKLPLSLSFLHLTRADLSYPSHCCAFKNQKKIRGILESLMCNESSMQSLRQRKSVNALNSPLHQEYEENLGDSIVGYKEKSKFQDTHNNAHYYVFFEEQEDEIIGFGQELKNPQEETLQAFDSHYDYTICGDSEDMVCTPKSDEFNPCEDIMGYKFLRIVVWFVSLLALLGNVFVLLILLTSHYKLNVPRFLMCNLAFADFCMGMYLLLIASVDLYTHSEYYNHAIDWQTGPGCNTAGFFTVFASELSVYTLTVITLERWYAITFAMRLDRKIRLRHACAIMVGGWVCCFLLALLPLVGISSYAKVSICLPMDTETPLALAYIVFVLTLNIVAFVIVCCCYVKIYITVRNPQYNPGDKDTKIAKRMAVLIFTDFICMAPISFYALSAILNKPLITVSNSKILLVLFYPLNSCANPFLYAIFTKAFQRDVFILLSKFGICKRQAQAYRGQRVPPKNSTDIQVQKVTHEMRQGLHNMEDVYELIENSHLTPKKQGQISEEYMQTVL
Sequence of Nuclear receptor subfamily 1 group I member 3 (Homo sapiens) (Q14994 whole entry, looked up): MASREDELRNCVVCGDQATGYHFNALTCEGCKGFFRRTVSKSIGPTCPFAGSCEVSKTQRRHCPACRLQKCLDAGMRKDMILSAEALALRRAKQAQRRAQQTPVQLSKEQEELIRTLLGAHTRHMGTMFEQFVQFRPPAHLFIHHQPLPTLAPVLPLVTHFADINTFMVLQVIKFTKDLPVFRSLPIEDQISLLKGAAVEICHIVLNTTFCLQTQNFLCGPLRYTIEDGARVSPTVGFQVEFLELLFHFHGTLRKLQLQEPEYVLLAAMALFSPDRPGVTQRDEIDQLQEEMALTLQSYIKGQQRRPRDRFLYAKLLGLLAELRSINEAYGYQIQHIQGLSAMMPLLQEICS

Turning to `C[Si](C)(C)Cl`, the Potency result in assay [1], in [2], in assay [3], in [4], in [5] and in [6] was “inactive” throughout. The Potency result in assay [7], in assay [8], in assay [9], in assay [10], in assay [12] and in assay [13] was “inactive” in each case. Also, the Potency result in assay [15], in assay [16], in assay [17], in assay [18] and in assay [19] was “inactive” throughout. Besides, in [11], the outcome was inactive. Further, in [14], the activity change, positive = activation was 0.496%.

On to `CN1CN(C)CN(C)C1`, for which the Potency entry in assay [1], in assay [2], in assay [3], in [4], in assay [5] and in assay [6] was “inactive” in each case. Further, the Potency result in assay [7], in [8], in assay [9], in assay [10], in assay [12] and in assay [13] was “inactive” throughout. In addition, the Potency result in assay [15], in [17], in [18] and in assay [19] was “inactive” in each case. The call in assay [11] was inactive. For the same compound, the activity change, positive = activation in [14] is 7.33%.

As to `CC(COC(=O)c1ccccc1)OC(=O)c1ccccc1` (centres undefined), the Potency entry in assay [1], in assay [2], in assay [3], in assay [4], in [5] and in assay [6] was “inactive” throughout. Besides, the Potency entry in [7], in assay [8], in [9], in assay [12], in assay [13] and in assay [15] was “inactive” in each case. Further, the Potency result in [16], in assay [17], in [20], in [18] and in [19] was “inactive” in each case. The call in assay [11] was inactive. The activity change, positive = activation in assay [14] was 6.72%.

As for `C/C=C/C(=O)Oc1c(CCCCCC(C)C)cc([N+](=O)[O-])cc1[N+](=O)[O-]`, the Potency in assay [1] was 19.3 µM (active); in assay [2], 21.7 µM (active); in assay [3] it was 30.6 µM (active); in assay [5] it was 27.3 µM (active); in assay [6], 6.86 µM (active); in [9] it was 17.4 µM (active). Further, the Potency in assay [12] is 50.5 µM (active); in [13] it was 6.11 µM (active); in [15] it was 21.9 µM (active); in [16], 15.5 µM (active); in [20] it was 43.6 µM (active); in [18], 38.9 µM (active). In addition, in assay [19], the Potency was 19.5 µM (active). For the same compound, the Potency result in assay [4], in assay [7], in assay [8] and in assay [17] was “inactive” throughout. The activity change, positive = activation in assay [14] is -62.8%.

On to `O=C1OC(OC(=O)c2cccnc2Nc2cccc(C(F)(F)F)c2)c2ccccc21` (centres undefined), for which the Potency entry in assay [1], in assay [2], in [3], in assay [4], in assay [5] and in [6] was “inactive” in each case. Further, the Potency result in assay [7], in assay [8], in [9], in assay [12], in assay [13] and in [15] was “inactive” throughout. Moreover, the Potency result in assay [17], in assay [20], in assay [18] and in [19] was “inactive” in each case. Also, in [14], the activity change, positive = activation was -0.557% [at 42.5 µM].

Take `CC(C)c1ccc(O)c(C(C)C)c1`: the Potency entry in assay [1], in assay [2], in [3], in assay [4], in assay [5] and in [6] was “inactive” throughout. Besides, the Potency result in [7], in assay [8], in [10], in [13], in [15] and in assay [16] was “inactive” throughout. Besides, the Potency entry in assay [17], in assay [20] and in assay [19] was “inactive” in each case. The values for the Potency in [12] and in assay [18] were 89.8 µM (active) and 21.9 µM (active), respectively. The activity change, positive = activation in assay [14] was -4.92%.

The values above are taken from PubChem BioAssay (Tox21).
